PubChem BioAssay (NCI)
Compounds without any hit were thinned out: in the full panel of roughly 83,000, 20% have a hit.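 In brief: 96-well plates, 48 h treatment, single concentration, percent growth endpoint.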 A number with no mark means an inactive call. The source made the active and inactive calls. The calls were made as follows: active = growth percent below 10; inactive = the rest.

system: HL-60(TB) leukemia; assay: NCI-60 one-dose screen, 48 h (100 = growth as untreated, 0 = no growth, -100 = all killed); conditions: 10 µM unless noted

Going from `COc1ccc(/C=C(/C)c2ccc3ccc(OC)cc3[o+]2)c(O)c1` to `CCCCCCNC(=O)Oc1ccc(/C(=C(/C)c2ccccc2)c2ccc(OCCN(C)C)cc2)cc1`, the growth falls from 44% to 23.2%.

Going from `CC(=O)C1=C(C)NC(NNC(N)=S)=NC1c1ccccc1` (stereo not drawn) to `CCOC(=O)C(=O)/C(=C\c1ccc(Cl)cc1)C(=O)N1C(=S)NC(=O)C1CC(C)C` (stereo not drawn), the growth falls from 148% to 111%.

First: CS(=O)(=O)c1ccc(-c2nc3ccccn3c2/C=N/Nc2nc(-c3ccc(Br)cc3)cs2)cc1
Second: CCN1CCN(/C(=N\c2sc(-c3ccccc3)nc2-c2ccccc2)c2ccccc2)CC1
The growth of the first is higher: 107% for the first, 50.9% for the second.

Compared with `CCCCN1C(=O)/C(=c2\sc3n(c2=O)C2C(NN=3)N(CC)C(=O)N2CC)c2cc(C)ccc21` (stereo not drawn), `CCc1cc2c(cc1Cl)nc1c(=O)[nH]c(=O)nc-1n2CCOCC(C)C` is lower in growth: 93.2% for the first, 51.2% for the second.

Compared with `CC1(C)NCCC[C@]2(C)[C@H]3C/C(=N\O)C4[C@@H]5C[C@@](C)(CO)CC[C@]5(C)CC[C@@]4(C)[C@]3(C)CC[C@@H]12` (stereo partly drawn), `O=C(Nc1cc(F)cc2cccnc12)c1cnc(N2CCOCC2)cn1` is lower in growth: 68.9% for the first, 36.9% for the second.

`Cn1c2ccccc2c2c3c(c4c5ccc(Br)cc5oc4c21)C(=O)N(O)C3=O` gave a growth of 73%.

In the case of `CC1=C(C)C(=O)C(Nc2ccc3c(c2)OCCO3)=C(Br)C1=O`, the growth was -44.2% (active).
`C#C[C@]1(O)CC[C@H]2[C@@H]3CC=C4c5sc(-c6cccc(O)c6)nc5CC[C@]4(C)[C@H]3CC[C@@]21C` was tested, and the growth was -30.7% (active).
